# Laboratory results published in PubChem BioAssay AID1347146 (National Center for Advancing Translational Sciences (NCATS), 2019).
# Records with an inconclusive call do not appear. Calls of active or inactive are those of the source. Calls come from the whole dose curve; as a rule, active = well fitted inhibition curve with a large enough effect; inconclusive = small, poorly fitted or top-dose-only effect; inactive = no such curve, though single readings can be large or run the other way.
# Target: Nicotinamide N-methyltransferase (Homo sapiens) (UniProt P40261)
# Sequence (P40261 whole entry, looked up): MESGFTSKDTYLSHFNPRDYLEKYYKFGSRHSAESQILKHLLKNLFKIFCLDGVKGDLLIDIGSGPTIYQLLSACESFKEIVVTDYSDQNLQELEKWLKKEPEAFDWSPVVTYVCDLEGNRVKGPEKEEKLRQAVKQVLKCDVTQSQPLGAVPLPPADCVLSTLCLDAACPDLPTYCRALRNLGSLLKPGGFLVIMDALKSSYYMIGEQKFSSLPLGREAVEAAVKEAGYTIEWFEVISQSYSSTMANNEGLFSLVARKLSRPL
# Assay: qHTS Assay for Inhibitors of N-terminal methyltransferase 1 (NTMT1): NNMT MTaseGlo counterscreen assay;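 for activity change, negative = inhibition: plate controls were DMSO without inhibitor for no effect and no-enzyme control for full effect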
# Settings: NNMT enzyme, MTase-Glo luminescence counterscreen; series mostly up to 57.1 µM; activity change, negative = inhibition: at the top concentration
# In short: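 Luminescent MTase-Glo read-out of SAH from nicotinamide methylation: 1 µM nicotinamide, 100 µM SAM, 125 nM NNMT, 30 min RT after ~15 min compound preincubation. Values normalized to no-enzyme/DMSO controls, Hill-fitted.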
# Potency is the fitted concentration of half-maximal effect.
SMILES,"activity change, negative = inhibition",Potency
Cc1c(OCC(F)(F)F)ccnc1CS(=O)c1nc2ccccc2[nH]1 (stereo unspecified),-12.3% (inactive),
Nc1nc(Nc2ccccc2)nc2c1ncn2[C@@H]1O[C@H](CO)[C@@H](O)[C@H]1O,-12% (inactive),
CN=c1nc(-c2ccccc2)n(-c2ccccc2)s1,-11.7% (inactive),
OCC1OC(n2cnc3c(NCc4ccco4)ncnc32)C(O)C1O (stereo unspecified),50.2% (inactive),
N#C/C(=C\c1ccc(O)c(O)c1)C(=O)c1ccc(O)c(O)c1,-6.84% (inactive),
Oc1ccc(Cn2cc[nH]c2=S)cc1,-10.6% (inactive),
Cc1cc2c(cc1Cl)N(C(=O)Nc1ccc(Oc3cccnc3C)nc1)CC2,-5.64% (inactive),
CC[N+](CC)(CC)CCOc1cccc(OCC[N+](CC)(CC)CC)c1OCC[N+](CC)(CC)CC,-11.5% (inactive),
OC[C@H]1O[C@@H](n2cnc3c(NCc4ccco4)ncnc32)[C@H](O)[C@@H]1O,48.5% (inactive),
Nc1ncnc2c1ncn2[C@@H]1O[C@H](CO)[C@@H](O)[C@H]1O,,inactive
COc1cc2c(NC3CCN(C(C)C)CC3)nc(N3CCC(F)(F)CC3)nc2cc1OCCCN1CCCCC1,-5.35% (inactive),
Oc1cc(O)c2c(c1)O[C@H](c1ccc(O)c(O)c1)[C@@H](O)C2,-8.77% (inactive),
CN(C)CCCC1(c2ccc(F)cc2)OCc2cc(C#N)ccc21 (stereo unspecified),-12.4% (inactive),
C/C(=C\CNc1ncnc2c1ncn2[C@@H]1O[C@H](CO)[C@@H](O)[C@H]1O)CO,92.7% (inactive),
C[N+]1(C)CCC(OC(=O)C(c2ccccc2)c2ccccc2)CC1,-7.96% (inactive),
C[C@]12C[C@H](O)[C@H]3[C@@H](CCC4=CC(=O)CC[C@@]43C)[C@@H]1CC[C@@H]2C(=O)CO,-13.2% (inactive),
COc1cc(/C=C(\C#N)C(=O)Nc2nnc(C(F)(F)F)s2)ccc1OCc1ccc(C(F)(F)F)cc1C(F)(F)F,-13.8% (inactive),
OCCN1CCN(CC/C=C2/c3ccccc3Sc3ccc(C(F)(F)F)cc32)CC1,-10.3% (inactive),

SMILES,"activity change, negative = inhibition",Potency
Oc1ccc2ccccc2c1SSc1c(O)ccc2ccccc12,-21.1% (inactive),
CCCCNc1ccc(C(=O)OCCN(C)C)cc1,-6.3% (inactive),
CC(C)COCC(CN(Cc1ccccc1)c1ccccc1)N1CCCC1 (stereo unspecified),-7.75% (inactive),
O=c1c(-c2ccc(O)cc2)coc2cc(O)cc(O)c12,-8.39% (inactive),
NS(=O)(=O)c1cccc2c1c([N+](=O)[O-])cc1nc(O)c(O)nc12,-10% (inactive),
N.N.N.N.N.N.N.N.N.N.N.N.N.N.O.O.[Ru+4].[Ru+5].[Ru+5],-1.41% (inactive),
Oc1ccc(C2CNCc3sccc32)cc1O (stereo unspecified),,35.5 µM (active)
COc1cc2nc(N3CCCN(C)CC3)nc(NC3CCN(Cc4ccccc4)CC3)c2cc1OC,-0.648% (inactive),
CC1=C(\C=C/C(C)=C/C=C\C(C)=C\C(=O)O)C(C)(C)CCC1,-8.2% (inactive),
CC(C)NC[C@H](O)c1ccc(O)c(O)c1,,inactive
COc1cccc(OC)c1OCCNCC1CSc2ccccc2O1 (stereo unspecified),-11.3% (inactive),
CCn1nc(C(=O)O)c(=O)c2cc3c(cc21)OCO3,-3.83% (inactive),
CC(C)NCC(O)c1ccc(O)c(O)c1 (stereo unspecified),-11.3% (inactive),
N#CC(C#N)=C(N)/C(C#N)=C/c1ccc(O)cc1,-11% (inactive),
CCN1CCC[C@H]1CNC(=O)c1cc(S(N)(=O)=O)ccc1OC,-5.75% (inactive),
O=Nc1ccc2oc(=O)ccc2c1,-8.49% (inactive),
Cc1cccc(C)c1OCC(N)C(C)C (stereo unspecified),-3.53% (inactive),
CC(C)(C)c1ccc(S(=O)(=O)/C=C\C#N)cc1,,11.2 µM (active)
